From PubChem BioAssay
Most compounds without a hit are left out; they make up all but 19% or so of the library.
ELG1 repair inh: qHTS screen for small molecules that inhibit ELG1-dependent DNA repair in human embryonic kidney (HEK293T) cells expressing luciferase-tagged ELG1. HEK293T ELG1-luciferase reporter, luminescence, 16 h; DNA damage induced by 5-fluorouridine. Potency, µM (titrated, usually from 46.1 µM), for inactives: top-dose activity change, negative = inhibition, usual class: inhibitors. hit rate 2.3% among 330,000. AID 504467, 2011; also: potency is read from the fitted curve at half-maximal effect; nearly all actives have a fitted effect of over 55% in size
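Quantitative HTS, concentration-response format. 2,000 cells/well co-treated with 5-fluorouridine and compound, 16 hr in 5% CO2 at 37 °C; ONE-Glo luminescence read after 30 min.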
DT40 TDP1 CPT: qHTS for Inhibitors of human tyrosyl-DNA phosphodiesterase 1 (TDP1): qHTS in cells in presence of CPT | Potency, µM (doses to about 46.2 µM), inactives show top-dose activity change, negative = growth inhibition, usual class: inhibitors | hit rate 12% among 420,000 | chicken DT40 Tdp1-/-;hTDP1 cells + 20 nM CPT, ATP luminescence, 48 h; also: potency is read from the fitted curve at half-maximal effect; nearly all actives have a fitted effect of over 55% in size
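Cell growth measured by CellTiter-Glo luminescence after a minimum 48 h, 37 C compound exposure with 20 nM CPT in Tdp1-knockout DT40 cells stably expressing hTDP1, seeded 400/well; qHTS titration format.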
Giardia killer: Small Molecules that selectively kill Giardia lamblia: qHTS; Giardia lamblia trophozoite viability; activity change, % at 7.66 µM, hits read low; hit rate 0.15% among 340,000; in the data active = activity change below about -80%; inconclusive = between about -30% and that limit;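 also: parasites exposed to compound for two days anaerobically before the ATP read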
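Killing of trophozoites was scored by loss of ATP luminescence after a 48 hrs anaerobic exposure to compounds at 37 deg C, using 100 cells per well.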
IL-1B inflam inh: qHTS for Inhibitors of Inflammasome Signaling: IL-1-beta AlphaLISA Primary Screen. THP-1 LPS/ATP IL-1B secretion, AlphaLISA, 16 h; active compounds read low. activity change, % at 57.5 µM. hit rate 4.7% among 360,000. AID 743279, 2014; in the data active = activity change below about -50%; inconclusive = mostly about -30% to -49%
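THP-1 cells pretreated 1 hr with compounds (up to 57.5 uM final), then stimulated with LPS (250 ng/mL final) plus ATP (1.25 mM final); secreted IL-1B measured by AlphaLISA after 16 hr, decreased signal indicating inhibition.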
TDP1 block: qHTS Assay for Inhibitors of Tyrosyl-DNA Phosphodiesterase (TDP1). Tyrosyl-DNA phosphodiesterase 1 (Homo sapiens), Q9NUW8. recombinant TDP1, AlphaScreen DNA substrate cleavage. Potency, µM (titrated, usually from 130 µM), inactives show at the highest dose activity change, negative = inhibition, most hits filed as inhibitors. hit rate 0.28% among 350,000. AID 485290, 2010; also: potency is read from the fitted curve at half-maximal effect; nearly all actives have a fitted effect of over 40% in size
Target sequence (Q9NUW8 whole entry, looked up): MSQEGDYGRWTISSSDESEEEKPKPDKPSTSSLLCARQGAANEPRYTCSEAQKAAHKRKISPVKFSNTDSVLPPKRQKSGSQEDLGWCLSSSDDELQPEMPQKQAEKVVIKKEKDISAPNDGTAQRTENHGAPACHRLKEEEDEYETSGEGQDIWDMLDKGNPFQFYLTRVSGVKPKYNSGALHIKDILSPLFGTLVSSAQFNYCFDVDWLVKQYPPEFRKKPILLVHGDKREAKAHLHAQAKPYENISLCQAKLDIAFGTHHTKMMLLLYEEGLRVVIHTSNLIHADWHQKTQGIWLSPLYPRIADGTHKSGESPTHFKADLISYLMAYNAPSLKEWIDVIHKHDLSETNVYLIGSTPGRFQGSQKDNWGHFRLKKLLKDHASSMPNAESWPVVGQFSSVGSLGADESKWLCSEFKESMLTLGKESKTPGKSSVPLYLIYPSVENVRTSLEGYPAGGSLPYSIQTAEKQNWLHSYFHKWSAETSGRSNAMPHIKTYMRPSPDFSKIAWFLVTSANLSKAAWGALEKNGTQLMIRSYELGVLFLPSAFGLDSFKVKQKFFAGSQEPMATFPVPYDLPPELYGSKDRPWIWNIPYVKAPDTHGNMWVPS
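Signal: AlphaScreen proximity between streptavidin donor and anti-FITC acceptor beads on intact substrate. Reaction: Tdp1 1 nM, substrate 15 nM final, 5 min RT after 15 min compound preincubation.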
DT40 TDP1 no CPT: qHTS for Inhibitors of human tyrosyl-DNA phosphodiesterase 1 (TDP1): qHTS in cells in absence of CPT; DT40 Tdp1-/- hTDP1 cells, no CPT, ATP luminescence, 48 h; Potency, µM (top dose mostly 46.2 µM), inactives show top-dose activity change, negative = growth inhibition, usual class: inhibitors; hit rate 15% among 420,000; AID 686978, 2013; also: potency is read from the fitted curve at half-maximal effect; nearly all actives have a fitted effect of over 55% in size
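Compound effects on proliferation are scored in DT40 Tdp1-/-;hTDP1 cells in the absence of CPT. ATP levels (CellTiter-Glo luminescence) are recorded after a ≥48 hr, 37 °C incubation.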
* marks the source's active call; other numbers are inactive results; ? = inconclusive; nt = no result given; [ ] = another dose, or the depositor's remark. Unless noted, calls follow the shape of the dose curve; as a rule, active = well fitted curve in the direction sought with a large enough effect; inconclusive = small, poorly fitted or top-dose-only effect, or another doubt; inactive = no such curve, though single readings can be large; an effect the other way counts as inactive or inconclusive. % is scaled to controls: 0 for no effect and ±100 for the full control effect.

SMILES	ELG1 repair inh	DT40 TDP1 CPT	Giardia killer	IL-1B inflam inh	TDP1 block	DT40 TDP1 no CPT
O=C(Cn1ncc2c1-c1ccccc1OC2)N1CCN(c2ccccc2F)CC1	nt	?	nt	nt	-2%	18µM*
O=C(Nc1ccccc1Br)c1cc[n+]([O-])cc1	17%	4%	-14	31	3%	4%
NC(=O)C1(N2CCCCC2)CCN(Cc2ccc(Br)cc2)CC1	?	?	3	10	6%	16µM*
O=C(Cn1cnc2c(cnn2-c2ccccc2)c1=O)N1CCCc2ccccc21	21µM*	?	0	16	0%	?
Cc1cc(C)cc(NC(=O)N2CCN(c3cc(-c4noc(C)n4)ccc3C)CC2)c1	nt	?	nt	nt	1%	?
NC(=O)N/N=C1\c2ccccc2-c2c(C(N)=O)cccc21	3%	-53%	27	-1	nt	-4%
O=C(NC1CCCN(Cc2ccc(Cl)cc2)C1)c1cnc2ccccn2c1=O (centres undefined)	?	?	4	2	5%[56.1 µM]	18µM*
CCN(C(=O)COC(=O)COc1ccccc1Cl)c1c(N)n(Cc2ccccc2)c(=O)[nH]c1=O	17%	-21%	18	18	0%	17%
NS(=O)(=O)c1ccc(N=Nc2ccc(O)c3ncccc23)cc1	?	2.6µM*	-13	60	nt	2.3µM*
COc1cccc(CNC(=O)COc2cc(=O)n(C)c3ccccc23)c1	nt	-26%	nt	nt	0%	-18%
O=C(Nc1c(F)cccc1F)c1ccc2c(c1)CCN2S(=O)(=O)c1ccccc1	?	?	8	-67*	0%	-7%
COc1ccccc1CNC(=O)N/C=C/c1ccc(Cl)cc1	-2%	-2%	1	2	0%	-10%
CC(=O)Nc1ccc(Nc2nc(C)c([N+](=O)[O-])c(N(C)c3ccccc3)n2)cc1	21µM*	?	4	?	nt	?
COc1cc2nc(Nc3ccc(C)c(C)c3)nc(N)c2cc1OC	-3%	23µM*	57	-98*	5%	15µM*
CCOC(=O)c1c(NC(=O)/C=C/C(=O)O)sc(C)c1-c1ccc(F)cc1	10%	?	0	-101*	nt	?
O=C(N/N=C/c1ccccc1OC(=O)c1ccc2c(c1)OCO2)c1cccc(F)c1	11%	1.2µM*	9	122	3%	1.3µM*
O=C1CCCN1CCCNC(=S)Nc1ccc(Nc2ccccc2)cc1	15µM*	-4%	15	-16	nt	-7%
C=CCNc1nc(N2CCCC2)nc2ccccc12	-24%	16µM*	-12	-14	5%	16µM*
CN(C)S(=O)(=O)c1cccc(C(=O)OCC(=O)NCc2ccc3c(c2)OCO3)c1	0%	-11%	5	-2	3%	-4%
COc1ccc(-c2cnc(C)o2)cc1S(=O)(=O)Nc1ccc(NC(C)=O)cc1	nt	-3%	nt	nt	1%	-6%
CC(C)c1ccc(S(=O)(=O)/N=C2/C=C(Sc3ncn[nH]3)C(=O)c3ccccc32)cc1	6.5µM*	2.6µM*	-8	-100*	7%	3.3µM*
O=C(Nc1ccc2nc(SCC(=O)N3CCCC3)sc2c1)c1cccc(Br)c1	nt	?	nt	nt	2%	16µM*
Cc1cc(C(=O)O)cc(S(=O)(=O)NNC(=O)c2cccs2)c1C	6%	-14%	-10	-6	nt	30%
CCc1ccc(C2CC(=O)N3CN(c4ccccc4)CSC3=C2C#N)cc1 (centres undefined)	7%	?	-16	-14	8%	?
O=C(NC1CCCC1)C(c1ccccn1)N(Cc1ccc(F)cc1)C(=O)c1csnn1 (centres undefined)	12%	6%	2	4	5%[0.0935 µM]	0%
SMILES	ELG1 repair inh	DT40 TDP1 CPT	Giardia killer	IL-1B inflam inh	TDP1 block	DT40 TDP1 no CPT
c1ccc(C(c2ccccc2)N2CCN(c3nc4ccccc4n4cnnc34)CC2)cc1	?	?	14	36	5%	3.7µM*
Fc1cccc2sc(Nc3nnc(-c4ccco4)o3)nc12	?	?	-19	30	-3%	23µM*
CN(c1ccc(OCC(=O)OCC(=O)Nc2ccccc2)cc1)S(=O)(=O)c1ccc(F)cc1	5%	35%	5	13	0%	2%
COc1cc(NC(=O)C/C(C)=N/NC(=O)C(OC)c2ccccc2)c(OC)cc1Cl (centres undefined)	-4%	-5%	2	-21	4%	-1%
Cc1cc(C(=O)CSc2nnc(-c3ccco3)o2)c(C)n1Cc1ccco1	24%	21µM*	-15	-4	5%	23µM*
O=C(/C=C/c1ccc(Cl)cc1Cl)N1CCN(c2ccc([N+](=O)[O-])c(N3CCOCC3)c2)CC1	0%	?	-2	0	3%	23µM*
Cc1cccn2c(=O)c(C=O)c(N3CCC4(CC3)OCCO4)nc12	1%	0%	-1	nt	3%	-30%
CS(=O)(=O)Nc1ccc(C2=NN(C(=O)c3ccco3)C(c3ccc(F)cc3)C2)cc1 (centres undefined)	?	-30%	32	-79*	6%	16µM*
C/C(=N\NC(=O)c1ccc(CN(C)S(=O)(=O)c2ccc(C)cc2)cc1)c1ccc(OC(F)F)cc1	?	?	-1	31	3%	1.5µM*
CC(C)(C)CN1CCNC(=O)C1CC(=O)NCCc1ccccc1F (centres undefined)	13%	-5%	46	-9	5%	?
